HCV inh – qHTS Assay for Inhibitors of Hepatitis C Virus (HCV). Huh7.5.1 HCVcc-Cre infection, luciferase reporter, 44 h. AID 651820, 2012. Potency, µM (series often up to 41.8 µM), hits mostly inhibitors. hit rate 3.4% among 340,000
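Compounds are dispensed onto cells plated 4 h earlier at 1,000 per well, with HCVcc-Cre virus (about 0.5 moi) added next. Following 44 h of culture, luminescent signal is measured for 15 sec after 15 min with substrate at room temperature.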
Pf growth 96h – Primary qHTS for delayed death inhibitors of the malarial parasite plastid, 96 hour incubation; P. falciparum luciferase reporter growth, 96 h; Potency, µM (series often up to 28.7 µM), usual class: inhibitors; hit rate 6.9% among 320,000; AID 504834, 2011
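Delayed-death screen, second-generation endpoint: infected erythrocytes, 2% hematocrit, 0.05% parasitemia final; 96 hours at 37 C, 5% CO2; luciferase detection reagent; luminescence decrease equals reduced growth.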
Pf growth 48h – Primary qHTS for delayed death inhibitors of the malarial parasite plastid, 48 hour incubation; P. falciparum luciferase growth in erythrocytes, 48 h; Potency, µM (doses to about 28.7 µM), hits mostly inhibitors; hit rate 5.9% among 310,000; AID 504832, 2011
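Growth was read as firefly luciferase luminescence after a 48 h, 37 C, 5% CO2 exposure of compounds to reporter-bearing P. falciparum cultures (0.1% parasitemia, 2% hematocrit final) in Albumax-supplemented RPMI 1640.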
NS1 inh – qHTS Assay for Inhibitors of Influenza NS1 Protein Function; hit rate 0.4% among 270,000; Potency, µM (doses to about 46.1 µM); calls by dose curve; note: actives are rising curves; nearly all actives have a fitted effect of over 50% in size
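S. cerevisiae expressing influenza A NS1, grown in glucose, washed, then diluted 1:100 into pH 6.0 -URA galactose medium with 23 nl compound. Growth recovery read as OD600; NS1-free strain serves as control.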
SARS PLP yeast – qHTS of Yeast-based Assay for SARS-CoV PLP; S. cerevisiae expressing SARS-CoV PLpro, growth rescue; Potency, µM (top dose mostly 32.9 µM), actives largely listed as activators; hit rate 0.19% among 330,000; calls by dose curve; note: nearly all actives have a fitted effect of over 55% in size
AMA1-RON2 inh – qHTS for Inhibitors of AMA1-RON; Towards Development of Antimalarial Drug Lead: Primary Screen | AlphaScreen AMA1-biotinylated RON2 peptide binding | Potency, µM (series often up to 58.2 µM), usual class: inhibitors | AID 720542, 2013 | hit rate 0.2% among 360,000; note: nearly all actives have a fitted effect of over 45% in size
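AMA1 (3D7) with his tag at 25 nM final met compounds first, then biotinylated RON2 peptide at 25 nM; detection used donor plus acceptor beads, 10 µg/mL apiece, read by AlphaScreen after 30 min at room temperature.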
A number is an active result; n = inactive; u = inconclusive; x = not tested or not shown; ! = not active in a repeat; [ ] = another dose, or the depositor's remark. This is a sample that favours compounds with a hit; in the whole collection about 12% have one here. Unless noted, calls come from the whole dose curve; as a rule, active = well fitted curve in the direction sought with a large enough effect; inconclusive = small, poorly fitted or top-dose-only effect, or another doubt; inactive = no such curve, though single readings can be large; an effect the other way counts as inactive or inconclusive.

SMILES	HCV inh	Pf growth 96h	Pf growth 48h	NS1 inh	SARS PLP yeast	AMA1-RON2 inh
CN1\C(=C/C=C/C=C/C=[N+](C)C)C(C)(C)c2ccccc21	n	u	u	x	n	22µM
COc1cccc2c1Oc1ncccc1N(C(=O)CCC(=O)NCc1ccccc1F)C2	n	11.7µM	n	n	n	n
Oc1c(Br)cc(Br)cc1C=Nc1cccc2ncccc12	n	x	x	x	x	n
CC(Oc1cccc(Cl)c1)C(=O)N1CCCN(C)CC1 (stereo not drawn)	n	n	n	n	n	n
CCOP(=O)(OCC)c1ccc2c(c1)C(=O)c1ccccc1CC2	x	4.1µM	n	x	n	x
Cc1ccc(Nc2nc(-c3c(C)nc4ccccn34)cs2)cc1	u	10µM	12µM	n	n	n
CCN1CCN(CCCN(Cc2ccco2)C(=S)Nc2ccccc2Cl)CC1	u	1.9µM	n	x	n	n
CCCCC1C(=O)N(c2ccccc2)N(c2ccc(O)cc2)C1=O (stereo not drawn)	u	n	n	x	x	n
CCCC1C(=O)Nc2ccccc2N1C(=O)c1cccc(C)c1 (stereo not drawn)	n	n	n	n	n	n
CCC(C(=O)NC1CCCCCC1)c1ccccc1 (stereo not drawn)	u	x	x	x	x	n
Cc1nnc(N/N=C/c2ccc([N+](=O)[O-])cc2)n1N	n	n	n	x	n	n
CCCn1c(SCC(=O)Nc2nnc(CC)s2)nnc1-c1ccncc1	n	u	n	n	n	n
CCc1ccc(OCC(=O)Nc2nnc(C3CCCC3)s2)cc1	n	n	n	n	n	n
Cc1nnc(N/N=C/c2ccc(Br)cc2)n1N	n	15µM	n	n	n	n
O=CNc1cc(-c2cccc(O)c2)cn2c(-c3ccc(F)cc3)cnc12	x	x	x	x	x	n
N#CC1=C(N)C(C#N)(C#N)[C@H](c2cccnc2)[C@H]2CN(C(=O)OCc3ccccc3)CC=C12	n	13µM	u	n	n	n
COc1ccccc1CCC(=O)Nc1ccc2c(c1)CN(CCCn1cccn1)CC2	n	n	8.28µM	n	n	n
C[C@H](C(=O)c1ccccc1)C(c1ccccc1)N1CCOCC1 (stereo partly drawn)	x	x	x	n	x	x
CC(C)c1ccc(O)c(N)c1	n	2.9µM	u	n	n	n
CC1Nc2ccc(C(=O)NC3CCCCC3)cc2NC1=O (stereo not drawn)	n	n	n	n	n	n
Cn1c(=O)c2c(ncn2CC(=O)N/N=C/C=C/c2ccccc2[N+](=O)[O-])n(C)c1=O	n	n	n	n	n	n
CNC1CCc2cc(OC)c(OC)c(OC)c2-c2ccc(OC)c(=O)cc21 (stereo not drawn)	x	n	n	x	x	x
CCN(C[C@H]1N[C@@](Cc2ccccc2)(C(=O)OC)[C@H]2C(=O)N(C)C(=O)[C@@H]12)C(=O)NC(C)C	n	x	x	x	n	n
Cc1cccc(N=C2Sc3nc4c(C)c(C)ccc4cc3CN2CCN2CCOCC2)c1	13µM	7.4µM	12µM	n	n	n
CC1(C)CC(=O)C(N=Nc2ccc(S(=O)(=O)N3CCOCC3)cc2)=C(O)C1	n	n	n	n	n	n
SMILES	HCV inh	Pf growth 96h	Pf growth 48h	NS1 inh	SARS PLP yeast	AMA1-RON2 inh
COc1ccc(NC(=O)c2ccco2)cc1NC(=O)c1ccccc1	n	n	n	n	n	n
O=C(NC1CC1)c1ccc(CS(=O)c2ccc(Br)cc2)o1 (stereo not drawn)	n	10µM	n	n	n	n
CCN(CC)c1cccc(OCC(=O)N(C)CCC#N)c1	n	n	10µM	n	n	n
OCCNc1cc(Cl)ncn1	n	n	n	n	n	n
CCN(CC)Cc1cc(O)c(CN(CC)CC)cc1O	n	n	n	n	n	7.9µM
COc1ccc(S(=O)Cc2ccc(C(=O)NC3CC3)o2)cc1 (stereo not drawn)	n	n	n	n	n	n
O=C(Cn1ncc2c([nH]c3ccccc32)c1=O)NCC1CCN(Cc2ccccc2F)CC1	n	9.3µM	n	n	u	n
CC1CCCCN1C(=O)CN1C(=O)NC2(CCCCC2C)C1=O (stereo not drawn)	n	n	u	x	n	n[11.6 µM]
Cc1ccc2nc(-c3ccccc3)cc(C(=O)Nc3cccnc3)c2c1	n	1.7µM	2.1µM	x	n	n[11.6 µM]
CCOC(=O)c1cc2c(=O)n3ccccc3nc2n(CC(C)C)c1=NC(=O)c1ccco1	u	x	10µM	n	n	n
COc1cccc(NC(=O)c2ccc3c(c2)OCCO3)c1	n	u	n	n	n	n
Cc1c(Cc2ccccc2)sc(NC(=O)c2ccco2)c1C(N)=O	u	n	n	n	n	n
Cc1c(C(=O)N2CCC3(CC2)OCCO3)sc2ncnc(N3CCN(c4ccccn4)CC3)c12	u	12µM	u	n	n	n
Cc1cc(Nc2ccccc2)n2nc(C)c(-c3ccccc3)c2n1	u	n	u	n	n	n
CC1(C)Oc2ccc3ccc(=O)oc3c2-c2cnoc21	n	u	n	n	n	n
CSc1nc(-c2ccc(C)cc2)nc(C(Cl)Cl)n1	3.2µM	n	n	n	n	n
CC(C)=CCC1C(=O)N(c2ccccc2)N(c2ccccc2)C1=O	x	7.6µM	u	x	x	x
O=C1NC(Cc2ccccc2)c2nc3ccc(Cl)cc3c(=O)n2-c2ccccc21 (stereo not drawn)	n	x	x	x	n	x
Cc1cc(Oc2nc3c(C)cccn3c(=O)c2/C=C(\C#N)S(=O)(=O)c2ccccc2)ccc1Cl	n	2.3µM	u	n	n	n
Cc1cc(C)n2c(SCC(=O)Nc3cc(C)on3)nnc2n1	n	n	n	n	n	n
COC(=O)c1cc(NC(=O)Nc2cccc(Cl)c2)ccc1Cl	10µM	14.7µM	9.28µM	n	n	n
C[C@H]1O[C@@H](O[C@H]2[C@@H](O)C[C@H](O[C@H]3[C@@H](O)C[C@H](O[C@H]4CC[C@@]5(C)[C@H](CC[C@@H]6[C@@H]5C[C@@H](O)[C@]5(C)[C@@H](C7=CC(=O)OC7)CC[C@]65O)C4)O[C@@H]3C)O[C@@H]2C)C[C@H](O)[C@@H]1O	u	7.6µM!	u	n	n	n
CC1(c2ccccc2Cl)NC(=O)N(CC(=O)NCc2ccco2)C1=O (stereo not drawn)	n	n	n	x	n	n
O=C(c1ccccc1)N1CCN(c2ncnc3c(-c4ccccc4)nsc23)CC1	n	n	n	n	n	n
O=C(CNc1cccc2ccccc12)N/N=C/c1ccc[nH]1	1µM	n	n	n	n	n
COc1cccc2c(=O)cc(C)n(CC(=O)Nc3ccc(C)c(C)c3)c12	5.01µM	n	n	n	n	n
